The source made the active and inactive calls. How the source made its calls: active means hit-call score of the fitted dose curve at least 0.9, where 1 is the maximum; inactive means score below 0.9.

What is called AC50 is the concentration at which the activity in the assay is half-maximal.

This assay is described as follows: CCTE_Shafer_MEA_dev_network_spike_duration_std: CCTE's Neural Network Formation Assay for Standard Deviation of Network Spike Duration, Shafer Lab (AID 2284052).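 Further: hits are decreases in network spike duration SD versus DMSO vehicle.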 The method, then:
CCTE_Shafer_MEA_dev assay is conducted using Axion Biosystems 48 well microelectrode array (MEA) plates and Maestro recording system. Each well of the MEA plate contains a grid of 16 microelectrodes embedded in the culture surface. Electrically active cells, such as neurons, can be cultured over the electrodes, and electrical activity in these cells can be recorded extracellularly. The spontaneous firing of neurons is captured from each electrode on a microsecond timescale providing both temporally and spatially precise data. […] The CCTE_Shafer_MEA_dev assay uses primary cultures of rat cortical neurons. Recordings are made on days post-plating 5, 7, 9 and 12. As these cultures mature over time, neural networks develop functional activity and form cohesive networks in which electrical activity can be highly coordinated. CCTE_Shafer_MEA_dev_network_spike_duration_std is 1 of 19 assay components of the CCTE_Shafer_MEA_dev assay. It measures the standard deviation of the duration of network spikes (temporally-clustered groups of action potential firing across multiple electrodes) during a recording in a microelectrode array (MEA) using Axion Biosystems Maestro 768 channel amplifier with the AxIS adaptive spike detector. To collapse across multiple recordings made on days post-plating 5, 7, 9 and 12, the trapezoidal area-under-the-curve of the component is calculated.Data from the assay component CCTE_Shafer_MEA_dev_network_spike_duration_std was analyzed into 1 assay endpoint. This assay endpoint, CCTE_Shafer_MEA_dev_network_spike_duration_std, was analyzed in the negative analysis fitting direction relative to DMSO as the negative control and baseline of activity. Using a type of functional reporter, gain or loss-of-signal activity can be used to understand electrical activity.
On the day prior to culture, each well was coated thoroughly with 150 uL of 0.05% polyethyleneimine (PEI, Sigma Cat P3143) in 50 mM HEPES (Sigma Cat H7523) at a pH of 8. The plate was incubated at 37C for one hour. PEI was rinsed out with 500 uL of sterile water three times. Plates were stored at 4C until the day of culture. This culture was plated at a seeding density of 1.5 x 10^5 cells/well on a 48-well MEA plate, prepared as described above. Cells were administered via a 25 uL media/laminin ([…]; Sigma Cat L2020-1MG) drop directly onto the microelectrode array, as adding the cells with the laminin results in better attachment than pre-coating with laminin. After 2 hours, an additional 475 uL of cortical media was added and the cells returned to the incubator. Exposure starts at day 0 of plating and is continued over twelve days of network development until the experiment is terminated. Cells are fed with fresh medium on DIV 5 and 9, following the recordings on those days. The entire volume of media in the well is exchanged and any vehicle or compound treatment is renewed. Complete details are found in OP-NHEERL/ISTD/SBB/TJS/2015-03-r0 (available on request, email shafer.tim@epa.gov). Measurement of the electrical activity is non-invasive, and recordings can be made from the same plate over multiple different days of the culture. In cortical neurons, this allows for the measurement of extracellular action potentials over the period during which networks form in the MEA plate.
Take `CC(C)O`: the result was inactive.

Regarding `CN(C)CCCn1cc(C2=C(c3c[nH]c4ccccc34)C(=O)NC2=O)c2ccccc21`, the outcome was inactive.

With `F`, the molecule was called inactive.

With `CC(=O)N[C@@H](CC(=O)O)C(=O)O`, the outcome was inactive.

Turning to `BrC1CC(Br)CC(Br)CC(Br)CC(Br)CC(Br)C1` (stereo not drawn), the AC50 was 5.04 µM (active).

Regarding `O=C1CC2(CCCC2)CC(=O)N1CCCCN1CCN(c2ncccn2)CC1`, the molecule was called inactive.

On to `CCc1ccccc1`, for which the result was inactive.

For the molecule `CC(C)c1nn(C(=O)NC(C)(C)C)c(=O)n1N`, the call was inactive.

As for `C[C@@H]1CC[C@@H](C(C)(C)O)[C@H](O)C1`, the call was inactive.

Turning to `Brc1cc(Br)c(Oc2cc(Br)c(Br)cc2Br)cc1Br`, the call was inactive.

In the case of `C[C@@H]1CCO[C@H]2Cn3cc(C(=O)NCc4ccc(F)cc4F)c(=O)c(O)c3C(=O)N12`, the result was inactive.

As to `CCCCCC=C(C)C(CC)CCO` (stereo not drawn), the result was inactive.

With `CCCCCC(C)(CC)C(=O)NC` (stereo not drawn), the molecule was classed as inactive.

As for `c1ccc2c(c1)ccc1c3ccccc3ccc21`, the outcome was inactive.

As to `Cc1[nH]n(C)c(=O)c1C(=O)c1ccc(C(F)(F)F)cc1S(C)(=O)=O`, the result was inactive.

For the molecule `[O]=[V]([OH])([OH])[OH]`, the molecule was classed as inactive.

In the case of `CC(CNC(=S)[S-])NC(=S)[S-].[Zn+2]` (stereo not drawn), the concentration at half-maximal activity (AC50) is 3.38 µM (active).

As for `c1cc2c3c(c1)ccc1cccc(c13)C2`, the molecule was classed as inactive.

The record behind these values is PubChem BioAssay (EPA / NIEHS).
